Inconclusive results are not listed. The source made the active and inactive calls. How the source made its calls, unless noted: active means hit-call score of the fitted dose curve at least 0.9, where 1 is the maximum; inconclusive means response in the unintended direction; inactive means score below 0.9.
Assays:
[1] = Tanguay_ZF_120hpf_JAW_legacy: (Legacy) Oregon State University Tanguay Lab 120 Hour Post-fertilization zebrafish Assay for Jaw Malformation (AID 2283638);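 on AC50: active means more embryos with jaw malformation than DMSO controls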
In short: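 Dechorionated Tropical 5D wild-type zebrafish embryos, one per well, exposed statically from 6 hpf to 120 hpf at 28C in 0.64% DMSO. Jaw malformation was scored by brightfield microscopy as present or absent. It was not scored in dead embryos.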

[2] = Tanguay_ZF_120hpf_OTIC_legacy: (Legacy) Oregon State University Tanguay Lab 120 Hour Post-fertilization zebrafish Assay for Otic Vesicle Malformation (AID 2283639)
In short: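 Embryos from 5D wild-type adults exposed in plates; DMSO 0.64% v/v final. Sealed, light-protected, 28C, static to 120 hpf. Otic vesicle malformation recorded as binary endpoint; gain-of-signal fitted vs DMSO.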

[3] = Tanguay_ZF_120hpf_BRAI_legacy: (Legacy) Oregon State University Tanguay Lab 120 Hour Post-fertilization zebrafish Assay for Brain Malformation (AID 2283641)
In short: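 Tropical 5D wild-type zebrafish embryos exposed statically until 120 hpf at 28C, 0.64% DMSO final, sealed and dark. Brain malformation scored present/absent by brightfield at 120 hpf; dead embryos excluded. Trimethyltin chloride 5uM positive control.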

[4] = Tanguay_ZF_120hpf_SOMI_legacy: (Legacy) Oregon State University Tanguay Lab 120 Hour Post-fertilization zebrafish Assay for Somite Malformation (AID 2283647)
In short: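 Dechorionated Tropical 5D wild-type zebrafish embryos, one per well from 6 hpf, statically exposed at 28C to 120 hpf in 0.64% DMSO; somite malformation scored present/absent by brightfield; trimethyltin 5 uM positive control; dead embryos not scored.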

[5] = Tanguay_ZF_120hpf_CFIN_legacy: (Legacy) Oregon State University Tanguay Lab 120 Hour Post-fertilization zebrafish Assay for Caudal Fin Malformation (AID 2283649)
In short: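 Dechorionated Tropical 5D wild-type embryos, one per well from 6 hpf, static exposure to 120 hpf at 28C in 0.64% DMSO. Caudal fin malformation scored by brightfield as present/absent; not scored in dead embryos.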

[6] = Tanguay_ZF_120hpf_CIRC_legacy: (Legacy) Oregon State University Tanguay Lab 120 Hour Post-fertilization zebrafish Assay for Circulatory Malformation (AID 2283651)
In short: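 Read-out: presence or absence of circulatory malformation at 120 hpf, scored by brightfield microscopy, fitted in the gain-of-signal direction against DMSO baseline. Wild-type 5D larvae were exposed from 6 hpf after enzymatic chorion removal.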

[7] = Tanguay_ZF_120hpf_SWIM_legacy: (Legacy) Oregon State University Tanguay Lab 120 Hour Post-fertilization zebrafish Assay for Swim Bladder Malformation (AID 2283654);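 further: swim bladder malformation in each larva scored yes or no under brightfield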
In short: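 Embryos lacking chorions were exposed individually and statically to test chemical from 6 to 120 hpf at 28C, with 0.64% DMSO as vehicle. At 120 hpf, swim bladder malformation was recorded as present or absent by brightfield microscopy.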

[8] = Tanguay_ZF_120hpf_TRUN_legacy: (Legacy) Oregon State University Tanguay Lab 120 Hour Post-fertilization zebrafish Assay for Truncated Body (AID 2283655)
In short: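 Dechorionated Tropical 5D wild-type embryos placed singly from 6 hpf and statically exposed to 120 hpf at 28C, final DMSO 0.64%. Truncated body scored as present/absent by brightfield; not scored in dead embryos.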

[9] = Tanguay_ZF_120hpf_NC_legacy: (Legacy) Oregon State University Tanguay Lab 120 Hour Post-fertilization zebrafish Assay for Notochord and Tail Malformation (AID 2283656)
In short: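 Dechorionated Tropical 5D wild-type zebrafish embryos, one per well from 6 hpf, statically exposed to 120 hpf at 28C in 0.64% DMSO final. Notochord distortion scored present/absent by brightfield; dead embryos excluded.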

[10] = Tanguay_ZF_120hpf_PE_legacy: (Legacy) Oregon State University Tanguay Lab 120 Hour Post-fertilization zebrafish Assay for Pericardial Edema (AID 2283640)
In short: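 Tropical 5D wild-type zebrafish embryos were statically exposed until 120 hpf at 28C, with 0.64% DMSO final. Pericardial edema was scored by brightfield as present or absent; endpoints were not scored in dead embryos.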

[11] = Tanguay_ZF_120hpf_PIG_legacy: (Legacy) Oregon State University Tanguay Lab 120 Hour Post-fertilization zebrafish Assay for Pigmentation Malformation (AID 2283650)
In short: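 Pronase dechorionation at 4 hpf; embryos plated at 6 hpf, one per well; static exposure, sealed and foil-covered, 28C, to 120 hpf; pigmentation read by brightfield, binary; DMSO 0.64% baseline, 5uM trimethyltin chloride positive control.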

[12] = system: Thyroperoxidase (TPO), gene 54314; assay: CCTE_Simmons_AUR_rTPO: CCTE's Amplex UltraRed Assay for Thyroperoxidase (TPO) Inhibition, Simmons Lab (AID 2283662);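 on AC50: potency for loss of signal meaning inhibition of peroxidase activity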
In short: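 Rat thyroid microsomes (5 ug protein) with 25 uM Amplex UltraRed and 300 uM H2O2 in 200 mM phosphate buffer, 30 min at 37C in dark; fluorescence 544/590 nm. Eight concentrations, 5 nM–87.5 uM final, 0.5% DMSO, triplicate biological replicates.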

[13] = read-out: ABC Transporter (ABCB1), ABCB1 (gene 5243); assay: CLD_ABCB1_6hr: CellzDirect (CLD) Gene Expression Assay for ABC Transporter (ABCB1) at 6 hours (AID 2283659);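 further: hits raise ABCB1 transcript above the DMSO vehicle baseline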
In short: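 Primary human hepatocytes (two donor preparations) dosed daily for two days with chemicals at multiple concentrations, 0.2% DMSO vehicle; harvested 6 h post-dose. ABCB1 mRNA induction quantified by qNPA chemiluminescence; gain-of-signal fitted versus DMSO.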

[14] = read-out: Broad substrate specificity ATP-binding cassette transporter ABCG2 (Homo sapiens) (UniProt Q9UNQ0); assay: CLD_ABCG2_6hr: CellzDirect (CLD) Gene Expression Assay for ABC Transporter (ABCG2) at 6 hours (AID 2283660)
In short: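 Primary human hepatocytes dosed daily with chemicals at multiple concentrations (0.2% DMSO vehicle), harvested 6 h after dosing. ABCG2 mRNA induction read by quantitative nuclease protection assay (qNPA) chemiluminescence; gain of signal fitted against DMSO baseline.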

[15] = read-out: xenobiotic metabolism (CYP1A1), CYP1A1 (gene 1543); assay: CLD_CYP1A1_6hr: CellzDirect (CLD) Gene Expression Assay for xenobiotic metabolism (CYP1A1) at 6 hours (AID 2283661)
In short: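 Primary human hepatocytes from two donors, compound versus 0.2% DMSO vehicle. CYP1A1 mRNA measured 6 h after dosing by quantitative nuclease protection assay with chemiluminescent read-out; induction fitted relative to DMSO, cytotoxicity flagged by microscopy.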

[16] = read-out: xenobiotic metabolism (CYP1A2), CYP1A2 (gene 1544); assay: CLD_CYP1A2_6hr: CellzDirect (CLD) Gene Expression Assay for xenobiotic metabolism (CYP1A2) at 6 hours (AID 2283663)
In short: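 Primary human hepatocytes from two donor preparations, dosed daily with multiple concentrations in 0.2% DMSO and harvested at 6 h. CYP1A2 mRNA induction measured by chemiluminescent qNPA, gain of signal fitted against DMSO; cytotoxicity flagged morphologically.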

[17] = read-out: solute carrier (SLC22A6), SLC22A6 (gene 9356); assay: LTEA_HepaRG_SLC22A6: Life Technologies and Expression Analysis (LTEA) Assay for solute carrier (SLC22A6) using HepaRG (AID 2283653; active means hit-call score of the fitted dose curve at least 0.9, where 1 is the maximum; inactive means score below 0.9); settings: mRNA level, 48 h; actives raise or lower the signal
In short: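 Differentiated HepaRG cells exposed 48 h in serum-free induction medium to 8 half-log concentrations, top 100 uM, in 0.5% DMSO; SLC22A6 mRNA by Fluidigm qRT-PCR normalized to ACTB, GAPDH, POLR2A, fitted bidirectionally versus DMSO.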

[18] = read-out: solute carrier (SLC10A1), SLC10A1 (gene 6554); assay: LTEA_HepaRG_SLC10A1: Life Technologies and Expression Analysis (LTEA) Assay for solute carrier (SLC10A1) using HepaRG (AID 2283657; active means hit-call score of the fitted dose curve at least 0.9, where 1 is the maximum; inactive means score below 0.9); settings: mRNA level, 48 h; actives raise or lower the signal
In short: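 Transcript levels were measured by qRT-PCR after human HepaRG cells received test chemical for 48 hours, up to 100 uM in half-log dilutions. Values come from bidirectional concentration-response fitting relative to 0.5% DMSO vehicle.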

[19] = read-out: matrix metalloproteinase-1 (MMP1), MMP1 (gene 4312); assay: LTEA_HepaRG_MMP1: Life Technologies and Expression Analysis (LTEA) Assay for matrix metalloproteinase-1 (MMP1) using HepaRG (AID 2283658; active means hit-call score of the fitted dose curve at least 0.9, where 1 is the maximum; inactive means score below 0.9); settings: mRNA level, 48 h; actives raise or lower the signal
In short: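 Differentiated human HepaRG cells, 48 h post-plating in serum-free induction medium, were exposed 48 h to eight half-log concentrations topping at 100 uM in 0.5% DMSO, duplicate. MMP1 mRNA measured by Fluidigm TaqMan qRT-PCR, normalized to ACTB, GAPDH, POLR2A; bidirectional fits versus DMSO.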

[20] = Tanguay_ZF_120hpf_PFIN_legacy: (Legacy) Oregon State University Tanguay Lab 120 Hour Post-fertilization zebrafish Assay for Pectoral Fin Malformation (AID 2283648);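 further: each larva judged yes or no for fin defect by brightfield with dead larvae skipped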
In short: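 5D WT zebrafish; pronase dechorionation 4 hpf; 1 embryo/well at 6 hpf; static exposure to 120 hpf, 28C, sealed, foil-covered; final DMSO 0.64% v/v; 5 uM trimethyltin chloride positive control; fin defect scored yes/no.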

Measured: AC50

Sequence of Broad substrate specificity ATP-binding cassette transporter ABCG2 (Homo sapiens) (Q9UNQ0 whole entry, looked up): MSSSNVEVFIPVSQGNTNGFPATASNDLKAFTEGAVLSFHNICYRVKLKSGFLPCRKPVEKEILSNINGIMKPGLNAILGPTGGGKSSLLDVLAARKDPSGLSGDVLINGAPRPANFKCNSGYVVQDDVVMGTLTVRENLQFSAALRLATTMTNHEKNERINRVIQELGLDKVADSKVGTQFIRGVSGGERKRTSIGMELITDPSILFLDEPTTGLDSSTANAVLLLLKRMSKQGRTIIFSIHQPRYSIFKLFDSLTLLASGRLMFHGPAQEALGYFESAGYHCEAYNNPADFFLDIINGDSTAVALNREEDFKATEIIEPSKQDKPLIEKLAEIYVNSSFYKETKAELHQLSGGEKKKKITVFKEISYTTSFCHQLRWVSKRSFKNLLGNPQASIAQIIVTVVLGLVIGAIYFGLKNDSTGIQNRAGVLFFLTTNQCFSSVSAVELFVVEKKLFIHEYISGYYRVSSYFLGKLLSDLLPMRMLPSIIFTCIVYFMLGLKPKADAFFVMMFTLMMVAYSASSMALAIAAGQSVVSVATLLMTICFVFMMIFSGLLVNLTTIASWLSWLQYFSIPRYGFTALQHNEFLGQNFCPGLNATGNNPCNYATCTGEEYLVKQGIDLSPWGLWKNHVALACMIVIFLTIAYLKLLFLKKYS

ClC1=C(Cl)[C@]2(Cl)[C@@H]3[C@H]4C[C@H]([C@@H]5O[C@H]45)[C@@H]3[C@@]1(Cl)C2(Cl)Cl
active: [3] 66.7 µM | [4] 65.6 µM | [5] 66.1 µM
inactive: [1] | [2] | [6] | [7] | [8] | [9]

Cc1ccccc1[N+](=O)[O-]
inactive: [1] | [2] | [10] | [3] | [4] | [5] | [11] | [6] | [7] | [8]

O=C(O)C(F)(F)C(F)(F)C(F)(F)C(F)(F)C(F)(F)C(F)(F)C(F)(F)C(F)(F)F
inactive: [1] | [2] | [3] | [4] | [5] | [11] | [7] | [8] | [9] | [12]

Cc1ccccc1CO[C@@H]1C[C@@]2(C(C)C)CC[C@]1(C)O2
active: [12] 28 µM
not listed: [6] | [10] | [17] | [18] | [19] | [20]
inactive: all other assays above

CCCCCCCCCc1ccc(O)cc1
active: [12] 10.5 µM
not listed: [3] | [6] | [13] | [14] | [15] | [16] | [20]
inactive: all other assays above

CC(C)C(=O)OCC(C)(C)C(OC(=O)C(C)C)C(C)C (stereo not given)
inactive: [2] | [3] | [4] | [5] | [11] | [7] | [8] | [9]
active: [1] 41.6 µM

C[C@]12CCC(=O)C=C1CC[C@@H]1[C@@H]2CC[C@@]2(C)[C@H]1CC[C@]2(C)O
inactive: [1] | [2] | [3] | [4] | [5] | [11] | [7] | [8] | [9]

Cc1cc(O)ccc1Cl
inactive: [1] | [2] | [10] | [5] | [11] | [6] | [8] | [9]

Cc1cccc([N+](=O)[O-])c1
inactive: [1] | [2] | [3] | [4] | [20] | [5] | [11] | [7] | [8] | [9]

CCC(=O)O[C@H]1CC[C@H]2[C@@H]3CCC4=CC(=O)CC[C@]4(C)[C@H]3CC[C@]12C
inactive: [1] | [2] | [10] | [3] | [4] | [5] | [11] | [7] | [8] | [9] | [12]

O=C(O)C(F)(F)C(F)(F)C(F)(F)C(F)(F)C(F)(F)F
inactive: [1] | [2] | [10] | [3] | [5] | [11] | [7] | [8] | [9]

NS(=O)(=O)C(F)(F)C(F)(F)C(F)(F)C(F)(F)C(F)(F)C(F)(F)C(F)(F)C(F)(F)F
inactive: [1] | [2] | [3] | [4] | [11] | [8]
active: [5] 4.88 µM

Cc1ccccc1O
inactive: [1] | [2] | [3] | [4] | [20] | [5] | [11] | [7] | [8] | [9]

CCC(C)c1cc([N+](=O)[O-])cc([N+](=O)[O-])c1O (stereo not given)
inactive: [1] | [2] | [3] | [4] | [20] | [5] | [11] | [7] | [8] | [9]

Cc1ccc(O)c(C)c1
inactive: [1] | [2] | [3] | [4] | [20] | [5] | [11] | [7] | [8] | [9]
active: [12] 18.2 µM
